Screening data: PubChem BioAssay, National Center for Advancing Translational Sciences (NCATS)
Compounds with a hit are over-represented: about 11% of the library has one in this group of screens.
ALDH1A1 inh – blocks purified human ALDH1A1 activity; Potency, µM (highest dose often 75.3 µM), for inactives: top-dose activity, negative = inhibition, actives largely listed as inhibitors; P00352; Purified ALDH1A1, NADH fluorescence, propionaldehyde substrate; 220,000 compounds, 7.3% hits;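 note: potency is the fitted concentration of half-maximal effect; plate controls were no enzyme wells and a reference inhibitor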
IMPase Li inh – cell-permeable IMPase inhibitors with lithium potentiation | Potency, µM (top dose mostly 59.4 µM), without a hit: at the top dose activity, negative = IMPase inhibition, usual class: inhibitors | 210,000 compounds, 0.35% hits | CHO-M1 cells, IP1 TR-FRET (IP-One), carbachol + lithium; active = well fitted inhibition curve with a large enough effect; inconclusive = small, poorly fitted or top-dose-only effect; inactive = no such curve, though single readings can be large or run the other way;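 note: IP1 builds up when IMPase is blocked and the TR-FRET signal falls; potency is the fitted concentration of half-maximal effect; plate controls were basal vehicle for no effect and high inhibitor control for full effect; nearly all actives have a fitted effect of over 50% in size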
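CHO cells stably expressing M1 receptor (2000/well) were cultured 16–30 h, then exposed to compounds with a small lithium addition for 30 min at 37C. IP1 was measured by TR-FRET competition; AC50 from Hill fits.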
IMPase cell inh – membrane-permeable compound that blocks inositol monophosphatase | P97697 | CHO-M1 cells, IP1 accumulation, HTRF TR-FRET ratio | inhibition (IP1 accumulation), % at 46.1 µM | 120,000 tested, under 10 active | AID 901; active = well fitted curve in the direction sought with a large enough effect in the signal ratio, not every such curve was filed as active; inconclusive = small, poorly fitted or top-dose-only effect, or a change in a side signal; inactive = no such curve, though single readings can be large or run the other way; the % refers to the signal ratio;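 note: cells stimulated with carbachol in lithium chloride buffer; plate controls were DMSO basal wells for no effect and reference inhibitor wells for full effect; higher means more IMPase inhibition seen as more IP1 and lower FRET ratio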
Target sequence (P97697 whole entry, looked up): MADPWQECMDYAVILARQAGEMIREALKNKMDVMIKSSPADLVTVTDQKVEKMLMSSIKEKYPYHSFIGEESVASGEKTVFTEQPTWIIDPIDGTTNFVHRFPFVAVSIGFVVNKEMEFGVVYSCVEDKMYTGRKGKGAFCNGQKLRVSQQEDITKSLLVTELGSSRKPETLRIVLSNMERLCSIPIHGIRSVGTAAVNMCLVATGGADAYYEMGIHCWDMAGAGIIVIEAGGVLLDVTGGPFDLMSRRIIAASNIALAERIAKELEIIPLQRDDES
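Seeded CHO-M1 cells were dosed with compound at up to 46 uM, stimulated with carbachol for 30 min, then lysed in IP-One detection reagents. Higher IP1 lowers the TR-FRET signal.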
PNC inhibitor – blocks assembly of the perinucleolar compartment | activity change (PNC), negative = inhibition, % at 10 µM | PC3M PTB-GFP, PNC prevalence imaging, 16 h; stronger effect = lower value | 140,000 compounds, 3.1% hits;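 active = readout at or below -70, meaning at least 70% loss of cells showing the perinucleolar compartment, a nuclear body marking cancer cells; inconclusive = readout between -30 and a set limit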;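 note: plate controls were DMSO wells for no effect and camptothecin positive control wells for full effect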
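PC3M cells stably expressing PTB-GFP, 750–1000 cells/well, treated 16 h at 37 °C with compound (23 nl of library stock), in duplicate. After paraformaldehyde fixation and Hoechst stain, imaged at 20x; PNC prevalence scored by image analysis.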
HPGD block – inhibitors of human 15-hydroxyprostaglandin dehydrogenase (HPGD) | purified HPGD, NADH fluorescence kinetic, PGE2 substrate | Potency, µM, inactives show at the highest dose activity change, negative = inhibition, actives largely listed as inhibitors | 150,000 compounds, 4.3% hits; note: potency is the fitted concentration of half-maximal effect
Target sequence (P15428 whole entry, looked up): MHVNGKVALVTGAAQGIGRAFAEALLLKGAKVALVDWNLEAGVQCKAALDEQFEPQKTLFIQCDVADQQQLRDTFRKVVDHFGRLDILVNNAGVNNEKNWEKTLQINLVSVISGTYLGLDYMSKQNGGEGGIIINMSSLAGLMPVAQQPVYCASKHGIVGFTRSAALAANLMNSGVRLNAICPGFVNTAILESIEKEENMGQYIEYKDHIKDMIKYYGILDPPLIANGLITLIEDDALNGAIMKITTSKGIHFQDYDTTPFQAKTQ
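NADH formation kinetics: reaction with 30 uM PGE2 and 1 mM NAD+ (final), 20 nM enzyme, Tris-HCl pH 8 with Tween 20, after 15 min compound preincubation at room temperature. Fluorescence change, last versus first of five reads.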
The depositor's hits bear a star; u = inconclusive; x = not tested or not shown; [ ] = another dose, or the depositor's remark. Unless noted, calls come from the whole dose curve; as a rule, active = well fitted inhibition curve with a large enough effect (not every such curve was filed as active); inconclusive = small, poorly fitted or top-dose-only effect, or another doubt; inactive = no such curve, though single readings can be large or run the other way. Unless noted, % is set by controls: 0 for no effect and ±100 for the full control effect.

SMILES	ALDH1A1 inh	IMPase Li inh	IMPase cell inh	PNC inhibitor	HPGD block
Oc1ccccc1NCC(O)Cn1ccc2ccccc21 (stereo not given)	14µM*	x	7	10	x
O=C(NNc1ccccc1[N+](=O)[O-])Nc1ccccc1	u	18%[38.3 µM]	-3	12	-13%
S=c1[nH]ncn1/N=C/c1cccc(Oc2ccccc2)c1	18µM*	42%[38.3 µM]	2	24	10µM*
COc1ccc(N2C(=O)CC(Sc3nc4ccccc4s3)C2=O)cc1OC (stereo not given)	3.5µM*	13%	x	x	x
Cc1ccc(-c2nn(-c3ccccc3)cc2CNCc2ccccc2)cc1	22µM*	7%	x	x	x
CNC1=C(Cl)C(=O)c2ccncc2C1=O	-8%	38%	x	x	-3%
CC1CCN(C(=O)c2ccc(COc3ccccc3Cl)o2)CC1	u	19%[38.3 µM]	4	42	16µM*
CC1Cc2ccccc2N1CC(=O)NC(c1ccccc1)c1ccccc1 (stereo not given)	u	15%	3	42	-8%
Cc1nn(-c2cc(N(S(C)(=O)=O)S(C)(=O)=O)c(Cl)cc2Cl)c(=O)n1C	10%	-2%	x	49	1%
Cc1ccc(-c2cc(C(=O)N3CCOCC3)c3ccccc3n2)cc1	u	-7%[38.3 µM]	-1[1.84 µM]	-98*	u
CCCCNC(=O)c1ccc(N2CCOCC2)c(NS(=O)(=O)c2ccc(OC)cc2)c1	8.9µM*	-3%[38.3 µM]	7	u	-12%
COc1cc(N2CCCC2)c(OC)cc1/C=c1/sc2nc3ccccc3n2c1=O	16µM*	2%[38.3 µM]	-16	-15	0%
CC(C(=O)O)n1c(-c2ccn[nH]2)n[nH]c1=S (stereo not given)	-3%	x	x	x	x
CN(C)c1ccc(C(=S)N2CCN(c3ccc([N+](=O)[O-])cc3)CC2)cc1	1µM*	x	x	x	x
CCOC(=O)C1CCCN(CCC(=O)Nc2ccc(OC)cc2OC)C1 (stereo not given)	x	x	1	x	x
CCOC(=O)COc1ccc(C(=O)Nc2cccc(Cl)c2C)cc1	2%	4%	x	x	x
COCCN(CCOC)c1nc(C)nc2c1nc(-c1ccccc1)n2CCCN(C)C	u	-8%	x	x	u
CCCCOc1ccccc1Cn1c(=O)sc2ccccc21	x	x	-16	x	x
CCOc1ccc(NC(=O)CN2CCN(CC(=O)c3ccc(OC)c(OC)c3)CC2)cc1	7.1µM*	8%[38.3 µM]	-5	10	-11%
Cn1c(=O)c2c(nc(SCC(=O)NCc3ccc4c(c3)OCO4)n2Cc2ccc(Cl)cc2)n(C)c1=O	-10%	28%	-3	-100*	-15%
COc1ccccc1NC(=O)c1ccc(-c2ccc(Br)cc2)o1	u	u	-10	-29	u
COc1ccc(-n2nnnc2SCC(=O)N2CCN(C(=O)c3ccco3)CC2)cc1OC	32µM*	0%	x	x	x
COc1ccc(NC(=O)C(=O)NNC(=O)c2cccs2)cc1	5%	-5%	x	-93*	-11%
Cc1ccc2nc(NC(=O)c3ccc4ncsc4c3)sc2c1	u	-2%[38.3 µM]	-5	31	u
CC(C)NC(=O)c1onc(CSc2ccc(F)c(F)c2)c1C(=O)O	22µM*	-13%[38.3 µM]	2	83	-21%
SMILES	ALDH1A1 inh	IMPase Li inh	IMPase cell inh	PNC inhibitor	HPGD block
COc1ccc(S(=O)(=O)Nc2cc3c(cc2NCc2ccccc2)n(C)c(=O)n3C)cc1OC	x	x	5	x	x
COc1ccccc1CNC(=O)C1COc2ccccc2O1 (stereo not given)	4%	0%	-2	-19	16µM*
O=C(Cn1cncn1)NCc1ccc(Cl)cc1	-3%	0%	x	u	-3%
O=C1C(=C(c2ccccc2)c2ccccc2)Nc2ccccc21	0.71µM*	45%[38.3 µM]	3	u	-4%
O=C(COC(=O)c1cc[n+]([O-])cc1)Nc1ccccc1Sc1ccccc1	11µM*	18%	x	x	x
O=C(/C=C/c1ccco1)Nc1ccc(Cl)c(-c2nc3cc(Cl)ccc3o2)c1	x	x	-9	x	x
CSCCC(NS(=O)(=O)c1cccs1)C(=O)Nc1ccc(C)c(Cl)c1 (stereo not given)	x	x	6	x	x
NC(CCCCCP(=O)(c1ccccc1)c1ccccc1)C(=O)O (stereo not given)	4%	x	x	x	x
COc1ccc(C(=O)N2CCN(C(=O)c3ccncc3)CC2)cc1	9%	5%[38.3 µM]	1	65	-7%
COCCn1c(=O)c(-c2cc(F)cc(F)c2)nc2cnc(OC)nc21	u	0%	x	x	u
